# Assay outcomes as filed in PubChem.
# A selection: hits, their analogues and other compounds. The true share with any hit is near 11%.
# HP1b binding inh – inhibitors of HP1-beta chromodomain binding to methylated histone tails; P83916; AlphaScreen HP1-beta / biotin-H3K9me3 peptide binding; Potency, µM (highest dose often 114 µM), without a hit: at the highest dose activity change, negative = inhibition, most hits filed as inhibitors; 0.56% of 390,000 active; AID 540317; further: nearly all actives have a fitted effect of over 70% in size
# Target sequence (P83916 whole entry, looked up): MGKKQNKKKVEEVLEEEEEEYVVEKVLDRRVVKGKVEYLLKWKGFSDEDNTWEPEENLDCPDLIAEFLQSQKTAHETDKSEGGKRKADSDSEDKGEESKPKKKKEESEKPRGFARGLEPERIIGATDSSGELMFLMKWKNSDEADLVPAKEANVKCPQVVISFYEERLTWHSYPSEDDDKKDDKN
#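 Compound inhibition of the preformed complex between 50 nM HP1-beta and 50 nM biotinylated H3K9me3 peptide was read by AlphaScreen. Buffer was PBS pH 7.4 with 0.01% Tween-20. Incubations ran 30 min at room temperature, with 10 ug/mL donor/acceptor beads.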
# G9a inh – inhibitors of human histone lysine methyltransferase G9a. Q96KQ7. G9a H3K9 monomethylation, AlphaScreen, 2 h. Potency, µM (titrated, usually from 102 µM), without a hit: at the highest dose activity, negative = inhibition, hits mostly inhibitors. 8.8% of 350,000 active. AID 504332; further: on the % scale 0 is the no-effect control and ±100 the full control effect; nearly all actives have a fitted effect of over 75% in size
# Target sequence (Q96KQ7 913-1193 limits assumed): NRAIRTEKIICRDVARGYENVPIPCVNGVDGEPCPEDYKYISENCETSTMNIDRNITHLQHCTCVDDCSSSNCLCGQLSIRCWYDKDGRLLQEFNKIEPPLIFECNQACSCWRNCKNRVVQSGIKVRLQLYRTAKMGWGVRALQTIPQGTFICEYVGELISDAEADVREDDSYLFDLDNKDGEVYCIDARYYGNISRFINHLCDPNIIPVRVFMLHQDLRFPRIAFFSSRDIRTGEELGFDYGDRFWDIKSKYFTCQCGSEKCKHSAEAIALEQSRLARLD
#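 Using a bead-based AlphaScreen, monomethylated H3K9 product from 2 h room-temperature reactions (G9a 20 nM, peptide 500 nM, SAM 20 uM) was detected with 0.5 ug/mL rabbit anti-H3K9me1 antibody.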
# L3MBTL1 inh – blocks human L3MBTL1 | Q9Y468 | AlphaScreen L3MBTL1–H3K9me1 peptide binding | Potency, µM (series often up to 57.1 µM), for inactives: top-dose activity, negative = inhibition, most hits filed as inhibitors | 0.66% of 230,000 active | AID 485360; further: on the % scale 0 is the no-effect control and ±100 the full control effect; nearly all actives have a fitted effect of over 60% in size
#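 L3MBTL1 (50 nM) pre-complexed 30 min with biotinylated H3(1-15)K9me1 peptide (75 nM), then compounds added for 30 min at room temperature; AlphaScreen streptavidin donor/nickel chelate acceptor beads (10 ug/mL final) read after 30 min dark incubation.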
# BAZ2B inh – inhibitors of human BAZ2B bromodomain. AlphaScreen BAZ2B-H3K14Ac peptide displacement. 4.4% of 360,000 active. AID 504333. Q9UIF8. Potency, µM (series often up to 114 µM), without a hit: top-dose activity change, negative = inhibition, actives largely listed as inhibitors; further: on the % scale 0 is the no-effect control and ±100 the full control effect; nearly all actives have a fitted effect of over 60% in size
#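 Inhibition is scored as reduced AlphaScreen emission. The BAZ2B/b-H3(5-23)K14Ac complex (50 nM each) in PBS pH 7.4, 0.01% Tween-20 meets compound (up to 110 uM) for 30 min at RT before bead addition.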
# JMJD2A Tudor – blocks the human JMJD2A Tudor domain; 4.4% of 390,000 active; AlphaScreen JMJD2A-Tudor / H3K4me3 peptide binding; Potency, µM (top dose mostly 114 µM), without a hit: at the top dose activity change, negative = inhibition, most hits filed as inhibitors; further: on the % scale 0 is the no-effect control and ±100 the full control effect; nearly all actives have a fitted effect of over 50% in size
# * = called active by the depositor; ? = inconclusive; / = no result given; ! = a repeat was not active; [ ] = remark or other dose. The call rests on the fitted dose curve; in most records, active means well fitted inhibition curve with a large enough effect; inconclusive means small, poorly fitted or top-dose-only effect; inactive means no such curve, though single readings can be large or run the other way. Potency means the concentration at half of the fitted maximal effect.
SMILES,HP1b binding inh,G9a inh,L3MBTL1 inh,BAZ2B inh,JMJD2A Tudor
CN1C[C@H](C(=O)N[C@]2(C)O[C@@]3(O)[C@@H]4CCCN4C(=O)[C@H](Cc4ccccc4)N3C2=O)C=C2c3cccc4[nH]cc(c34)C[C@H]21,/,13µM*,/,/,/
CCOc1ccc(NCc2cccn2-c2nnc(N3CCC(C(=O)NCC(C)c4ccccc4)CC3)s2)cc1 (stereo not given),11%,?,/,-30%,?
C[C@H](N)CN1CCc2ccc(Br)cc21,13%,45µM*,/,/,-25%
Cc1oc(-c2ccccc2)nc1CN1C(=O)CN=C(c2ccccc2)c2ccccc21,-1%,?,-6%,?,?
COc1ccc(C)cc1NC(=O)CN1CCN(CC(=O)Nc2ccccc2F)CC1,52%,40µM*!,4%,-2%,9%
COc1ccc(CCNCc2ccccc2)cc1,?,5%[2.33 µM],/,25µM*,7.1µM*
Cc1ccc(-n2c(O)c(/C=N/NC(=O)c3ccncc3)c(=O)[nH]c2=O)cc1,37%,?,-5%,50µM*,?
Cc1ccccc1-n1c(C)cc(/C=C2/C(=O)NC(=O)N(Cc3ccco3)C2=O)c1C,-11%,?,-10%,?,28µM*
CN1CCN(c2ccc(N)cc2Cl)CC1,28µM*,40µM*,/,?,?
COc1cc([C@H]2c3cc4c(cc3[C@@H](O)[C@@H]3COC(=O)[C@H]23)OCO4)cc(OC)c1OC,/,18%[21.5 µM],/,/,/
CCOc1cc(CNCCc2cccc(F)c2)ccc1OC,71µM*,22µM*,/,45µM*,1.4µM*
CC(N=Cc1c(O)[nH]c(=O)[nH]c1=O)c1ccccc1 (stereo not given),9%,5.6µM*,-2%,-1%,-18%
Clc1ccc(CS[C@@H](Cn2ccnc2)c2ccc(Cl)cc2Cl)cc1,/,-12%[21.5 µM],/,/,/
CC(C)NC(=O)C(C)N1CCN(S(=O)(=O)c2ccc3ccccc3c2)CC1 (stereo not given),40µM*,25µM*,/,56µM*,3.2µM*
CC(=O)N1CCN(c2ccc([N+](=O)[O-])cc2C=C2C(=O)NC(=O)NC2=O)CC1,39%,40µM*,8%,13%,0%
Cc1cc(/C=C2\C(=O)NC(=O)N(c3cccc(F)c3)C2=O)c(C)n1-c1ccc(C(=O)O)c(Cl)c1,4%,35µM*,?,?,-35%
Cc1[nH]ccc2c1[nH]c1cc(=O)ccc12,6%,50µM*,2%,-12%,-9%
CC[C@@H](CO)NC(=O)[C@@H]1C=C2c3cccc4c3c(cn4C)C[C@H]2N(C)C1,22%,6.3µM*!,-14%,?,-23%
C[C@]12C/C(=C/O)C(=O)C[C@@H]1CC[C@@H]1[C@@H]2CC[C@@]2(C)[C@H]1CC[C@]2(C)O,/,18µM*,/,/,/
CCCCCCCCc1[se]c2ccccc2c1[Se]c1ccccc1,/,-2%[59 µM],/,/,/
CN1CCc2cc(O)cc3c2C1Cc1ccc(O)c(O)c1-3 (stereo not given),/,0.71µM*,/,/,/
Cc1cc(/C=C2\C(=O)NC(=O)N(c3ccc(Cl)cc3)C2=O)c(C)n1-c1sc2c(c1C#N)CCCC2,0%,?,-17%,?,-34%
Cc1nn(Cc2ccccc2)c(C)c1C=C1C(=O)NC(=S)NC1=O,-26%,8.9µM*,6%,-7%,89µM*
Cn1c(N2CCNCC2)nc2ccccc21,22%,40%[12.7 µM],/,-3%,-3%
CCN(Cc1ccc(Cl)nc1)/C(=C/[N+](=O)[O-])NC,/,-20%[12.7 µM],/,/,/
SMILES,HP1b binding inh,G9a inh,L3MBTL1 inh,BAZ2B inh,JMJD2A Tudor
Cn1c(=O)c2c(nc(N/N=C/c3c(O)n(C4CCCCC4)c(=S)[nH]c3=O)n2C)n(C)c1=O,?,22µM*,-26%,50µM*,79µM*
CCOC(=O)c1c(C)[nH]c(C)c1S(=O)(=O)NCC(=O)N1CCN(c2cc(Cl)ccc2C)CC1,5%,?,/,?,?
CCC(C)/C=C(C)/C=C/C1=CC2=C(Cl)C(=O)C(C)(OC(C)=O)C(=O)C2=CO1 (stereo not given),?,-45%[12.7 µM],?,25µM*,35µM*
O=C(O)C1Cc2ccccc2N2CCCC12 (stereo not given),83%,40µM*,/,-24%,-19%
CC1CCCCC1n1c(-c2cccnc2)n[nH]c1=S (stereo not given),54%,14µM*,8%,-6%,7.1µM*
CCCCCP(=O)(O)c1ccccc1,20%,-1%[59 µM],3%,/,-13%
O=C(O)[C@@H]1CCN1,/,-2%[59 µM],/,/,/
NC(=O)OCCCc1ccccc1,14%,11%[59 µM],/,/,-17%
c1ccc(N2CCC3(CCNCC3)CC2)nc1,/,-4%[12.7 µM],/,/,/
O=C(N=Nc1c(O)[nH]c(=O)[nH]c1=O)C1COc2cc3ccccc3cc2O1 (stereo not given),-16%,50µM*,?,?,-15%[11.4 µM]
CC(C)NC(=O)N1CC[C@@]2(CCCNC2)C1,/,-14%[12.7 µM],/,/,/
CCCCN1CCC(O)(c2ccccc2)C(C(=O)c2ccccc2)C1 (stereo not given),40%,?,6%,-19%,?
CCOC(=O)CC(NC(=O)C(Cc1ccc(N(CCCl)CCCl)cc1)NC(C)=O)C(=O)OCC (stereo not given),?,/,-6%,20µM*,13µM*
O=C1CC(c2ccc(F)cc2)c2c(c3ccccc3oc2=O)O1 (stereo not given),36%,-23%[59 µM],/,-17%,-21%
O=C(NC(O)C(Cl)(Cl)Cl)NC(O)C(Cl)(Cl)Cl (stereo not given),/,2%[12.7 µM],/,/,/
Cc1cc(/C=C2\C(=O)NC(=O)N(Cc3ccco3)C2=O)c(C)n1-c1ccc(O)cc1,?,?,40µM*,?,?
Oc1ccc(Cl)cc1Sc1cc(Cl)ccc1O,0%[57 µM],/,/,/,?
CC(=O)O[C@H]1CC[C@@]2(C)C(=CC[C@H]3[C@@H]4CC[C@H](C(C)=O)[C@@]4(C)CC[C@@H]32)C1,23%,/,/,/,-16%
COc1ccccc1CN1CCCC2(CCN(C(=O)Oc3ccccc3)CC2)C1,/,-5%[12.7 µM],/,/,/
CCCC(=O)OC(C(Cl)(Cl)Cl)P(=O)(OC)OC (stereo not given),/,-17%[59 µM],/,/,/
COc1ccc2cc1Oc1ccc(cc1)C[C@H]1c3cc(c(OC)cc3CCN1C)Oc1c(OC)c(OC)cc3c1[C@@H](C2)N(C)CC3,1%,24%[2.33 µM],-1%,?,?
Cc1ccc(-c2csc(NC(CO)c3nc4ccccc4n3CCOCCO)n2)cc1 (stereo not given),-4%,/,/,/,?
Brc1cccc(CNCCc2ccc3c(c2)OCO3)c1,-34%,/,-1%,56µM*,22µM*
